Test results published in the supplement of paper PMC10849652.
The full data set covers some 7,900 targets. This sample favours those with a hit. About 0.6% of all pairs of compound and target were hits.

compound: CN1CCN(CCOc2cc(OC3CCOCC3)c3c(Nc4c(Cl)ccc5c4OCO5)ncnc3c2)CC1 [saracatinib]; test: log2 fold change, soluble protein after heating vs DMSO (PISA); higher = thermal stabilisation; K562 cells, 10 uM, 30 min; active = over 0.2 and 3.5 SD of the protein, either way, in both replicates (recomputed)
How it was run: (§1)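 Soluble protein was defined as the supernatant after 21,000xg for 90 min. It came from K562 cells at 2×10^6 cells/mL given 10 μM compound for 30 min, heated in aliquots for 3 min across 48°C-58°C, pooled, and extracted in PBS with 0.5% NP-40 at 4°C, and was quantified by TMTpro 16plex LC-MS/MS with equalised channel sums. Thermal stability against control samples, from duplicates, is reported as log2 fold change.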

Chain of UniProt Q8WUI4 (Q8WUI4 whole entry, looked up): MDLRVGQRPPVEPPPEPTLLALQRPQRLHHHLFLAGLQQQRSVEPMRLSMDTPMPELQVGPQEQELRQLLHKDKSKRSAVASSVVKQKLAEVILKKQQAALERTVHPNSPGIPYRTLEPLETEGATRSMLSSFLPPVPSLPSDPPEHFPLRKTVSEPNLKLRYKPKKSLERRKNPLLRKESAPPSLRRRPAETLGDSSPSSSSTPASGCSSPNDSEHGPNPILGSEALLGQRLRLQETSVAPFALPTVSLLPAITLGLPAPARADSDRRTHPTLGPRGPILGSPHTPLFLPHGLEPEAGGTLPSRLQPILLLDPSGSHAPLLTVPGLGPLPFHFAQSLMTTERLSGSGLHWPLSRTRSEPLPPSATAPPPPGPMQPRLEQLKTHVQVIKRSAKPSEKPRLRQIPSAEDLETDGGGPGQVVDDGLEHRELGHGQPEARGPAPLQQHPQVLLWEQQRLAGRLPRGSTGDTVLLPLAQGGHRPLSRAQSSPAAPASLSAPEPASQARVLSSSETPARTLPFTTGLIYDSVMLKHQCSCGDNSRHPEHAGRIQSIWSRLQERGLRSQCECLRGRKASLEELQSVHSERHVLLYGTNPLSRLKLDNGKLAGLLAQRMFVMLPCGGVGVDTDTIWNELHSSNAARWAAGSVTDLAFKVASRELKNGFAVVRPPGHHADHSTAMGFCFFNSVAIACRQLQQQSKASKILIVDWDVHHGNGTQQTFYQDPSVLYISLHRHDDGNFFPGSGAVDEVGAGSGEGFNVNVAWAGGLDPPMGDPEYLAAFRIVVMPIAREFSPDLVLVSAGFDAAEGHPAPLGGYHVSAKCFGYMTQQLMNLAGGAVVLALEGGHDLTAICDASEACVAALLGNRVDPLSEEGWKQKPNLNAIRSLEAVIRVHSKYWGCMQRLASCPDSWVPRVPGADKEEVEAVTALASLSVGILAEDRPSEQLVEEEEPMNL
Chain of UniProt O94925 (O94925 whole entry, looked up): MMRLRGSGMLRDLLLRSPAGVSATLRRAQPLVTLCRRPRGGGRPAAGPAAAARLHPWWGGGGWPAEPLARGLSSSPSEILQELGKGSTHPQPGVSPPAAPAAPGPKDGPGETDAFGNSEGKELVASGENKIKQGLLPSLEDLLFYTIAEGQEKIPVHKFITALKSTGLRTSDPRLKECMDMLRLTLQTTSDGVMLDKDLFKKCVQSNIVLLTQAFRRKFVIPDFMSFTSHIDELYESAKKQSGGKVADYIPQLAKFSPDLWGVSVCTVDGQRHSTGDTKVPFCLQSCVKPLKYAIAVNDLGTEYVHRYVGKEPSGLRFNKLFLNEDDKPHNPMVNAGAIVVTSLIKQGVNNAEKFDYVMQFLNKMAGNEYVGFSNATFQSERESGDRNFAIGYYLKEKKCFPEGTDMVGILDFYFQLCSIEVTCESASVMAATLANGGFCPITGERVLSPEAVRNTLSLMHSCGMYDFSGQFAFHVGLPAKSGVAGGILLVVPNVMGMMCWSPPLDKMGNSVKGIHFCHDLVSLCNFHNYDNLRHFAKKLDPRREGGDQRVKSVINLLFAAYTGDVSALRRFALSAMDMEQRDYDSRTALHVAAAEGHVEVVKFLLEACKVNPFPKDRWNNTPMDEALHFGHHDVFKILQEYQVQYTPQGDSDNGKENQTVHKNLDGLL
Chain of UniProt P21695 (P21695 whole entry, looked up): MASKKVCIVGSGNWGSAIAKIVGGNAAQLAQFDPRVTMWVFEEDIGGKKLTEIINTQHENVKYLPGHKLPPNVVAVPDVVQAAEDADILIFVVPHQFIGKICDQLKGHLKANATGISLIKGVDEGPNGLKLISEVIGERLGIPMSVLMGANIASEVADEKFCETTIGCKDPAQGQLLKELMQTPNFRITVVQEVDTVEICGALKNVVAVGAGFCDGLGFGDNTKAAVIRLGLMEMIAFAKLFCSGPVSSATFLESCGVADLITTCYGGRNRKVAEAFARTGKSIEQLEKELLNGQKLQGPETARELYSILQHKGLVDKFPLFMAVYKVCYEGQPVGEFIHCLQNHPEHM
Chain of UniProt Q5SSJ5 (Q5SSJ5 whole entry, looked up): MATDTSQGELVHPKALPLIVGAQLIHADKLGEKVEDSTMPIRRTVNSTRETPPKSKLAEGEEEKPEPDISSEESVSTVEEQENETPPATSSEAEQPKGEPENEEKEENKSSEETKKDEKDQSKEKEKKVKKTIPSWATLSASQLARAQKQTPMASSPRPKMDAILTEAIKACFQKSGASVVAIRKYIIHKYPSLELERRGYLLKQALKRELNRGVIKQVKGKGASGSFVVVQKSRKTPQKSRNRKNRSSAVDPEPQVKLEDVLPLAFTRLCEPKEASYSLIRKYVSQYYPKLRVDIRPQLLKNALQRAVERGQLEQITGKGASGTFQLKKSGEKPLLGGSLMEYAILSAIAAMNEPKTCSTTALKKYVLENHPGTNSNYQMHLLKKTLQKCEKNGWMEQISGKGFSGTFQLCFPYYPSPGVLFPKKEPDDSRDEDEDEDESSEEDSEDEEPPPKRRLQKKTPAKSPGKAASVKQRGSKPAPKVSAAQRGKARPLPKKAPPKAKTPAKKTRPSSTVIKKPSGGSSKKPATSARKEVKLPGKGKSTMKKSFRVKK
Chain of UniProt Q96SL8 (Q96SL8 whole entry, looked up): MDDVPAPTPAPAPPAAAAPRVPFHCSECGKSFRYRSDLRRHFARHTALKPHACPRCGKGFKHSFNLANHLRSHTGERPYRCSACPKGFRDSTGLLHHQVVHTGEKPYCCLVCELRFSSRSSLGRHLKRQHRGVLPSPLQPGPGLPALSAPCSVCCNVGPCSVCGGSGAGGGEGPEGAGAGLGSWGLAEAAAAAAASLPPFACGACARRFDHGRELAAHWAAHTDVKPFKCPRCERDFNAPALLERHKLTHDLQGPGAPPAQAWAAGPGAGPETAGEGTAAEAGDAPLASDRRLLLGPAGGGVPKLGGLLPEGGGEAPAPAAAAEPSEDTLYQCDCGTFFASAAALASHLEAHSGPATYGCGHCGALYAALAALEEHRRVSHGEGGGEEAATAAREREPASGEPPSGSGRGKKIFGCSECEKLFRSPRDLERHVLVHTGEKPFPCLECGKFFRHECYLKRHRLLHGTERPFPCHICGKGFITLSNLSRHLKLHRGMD
Chain of UniProt P52655 (P52655 whole entry, looked up): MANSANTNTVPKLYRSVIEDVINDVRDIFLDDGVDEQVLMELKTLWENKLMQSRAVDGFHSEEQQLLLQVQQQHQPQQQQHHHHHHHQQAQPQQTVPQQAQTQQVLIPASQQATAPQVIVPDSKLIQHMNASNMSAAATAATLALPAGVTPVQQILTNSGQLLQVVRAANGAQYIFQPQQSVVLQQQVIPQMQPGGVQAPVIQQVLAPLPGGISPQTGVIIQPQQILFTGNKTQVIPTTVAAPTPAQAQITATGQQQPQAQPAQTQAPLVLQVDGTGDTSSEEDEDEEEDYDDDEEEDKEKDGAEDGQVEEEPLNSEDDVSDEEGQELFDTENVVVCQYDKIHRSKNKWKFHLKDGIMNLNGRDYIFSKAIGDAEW
Chain of UniProt Q9Y613 (Q9Y613 whole entry, looked up): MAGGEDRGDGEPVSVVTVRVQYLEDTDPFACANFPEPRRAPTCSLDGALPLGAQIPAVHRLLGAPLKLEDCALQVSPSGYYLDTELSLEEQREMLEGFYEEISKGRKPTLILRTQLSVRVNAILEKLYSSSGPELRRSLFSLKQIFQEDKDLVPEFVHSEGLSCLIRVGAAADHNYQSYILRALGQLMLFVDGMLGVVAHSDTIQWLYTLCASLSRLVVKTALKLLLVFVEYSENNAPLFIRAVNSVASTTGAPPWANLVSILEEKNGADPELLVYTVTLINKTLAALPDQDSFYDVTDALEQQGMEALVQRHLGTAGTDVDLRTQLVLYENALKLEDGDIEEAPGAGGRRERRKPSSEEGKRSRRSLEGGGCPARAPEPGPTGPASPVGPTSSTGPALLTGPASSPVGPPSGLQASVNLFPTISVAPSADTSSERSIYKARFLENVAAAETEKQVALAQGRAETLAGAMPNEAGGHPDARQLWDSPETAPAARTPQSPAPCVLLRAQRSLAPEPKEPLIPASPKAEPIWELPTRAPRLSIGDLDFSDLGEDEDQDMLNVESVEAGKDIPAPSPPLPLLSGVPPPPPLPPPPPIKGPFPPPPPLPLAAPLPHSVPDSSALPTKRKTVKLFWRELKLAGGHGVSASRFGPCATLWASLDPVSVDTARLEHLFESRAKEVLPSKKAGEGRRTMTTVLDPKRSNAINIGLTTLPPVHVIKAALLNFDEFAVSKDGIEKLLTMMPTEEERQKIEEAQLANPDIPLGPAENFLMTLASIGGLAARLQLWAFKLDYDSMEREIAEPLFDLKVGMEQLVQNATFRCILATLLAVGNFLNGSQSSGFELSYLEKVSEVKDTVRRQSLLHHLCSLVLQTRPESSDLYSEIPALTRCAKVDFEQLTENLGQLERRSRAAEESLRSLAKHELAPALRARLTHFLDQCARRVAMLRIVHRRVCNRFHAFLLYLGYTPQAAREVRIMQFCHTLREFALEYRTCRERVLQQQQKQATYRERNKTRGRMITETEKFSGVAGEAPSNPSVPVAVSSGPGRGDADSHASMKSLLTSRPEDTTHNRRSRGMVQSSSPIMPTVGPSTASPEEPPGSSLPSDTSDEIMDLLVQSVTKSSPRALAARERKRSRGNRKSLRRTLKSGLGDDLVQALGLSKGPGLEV
Chain of UniProt O14893 (O14893 whole entry, looked up): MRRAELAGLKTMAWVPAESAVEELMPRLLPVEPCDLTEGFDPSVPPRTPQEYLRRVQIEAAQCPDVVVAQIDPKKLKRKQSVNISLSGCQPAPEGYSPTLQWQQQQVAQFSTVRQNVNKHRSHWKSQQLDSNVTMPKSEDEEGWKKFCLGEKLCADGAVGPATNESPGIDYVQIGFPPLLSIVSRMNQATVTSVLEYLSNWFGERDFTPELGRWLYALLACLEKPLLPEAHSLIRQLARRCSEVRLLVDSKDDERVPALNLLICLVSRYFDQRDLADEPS
Chain of UniProt P01344 (P01344 whole entry, looked up): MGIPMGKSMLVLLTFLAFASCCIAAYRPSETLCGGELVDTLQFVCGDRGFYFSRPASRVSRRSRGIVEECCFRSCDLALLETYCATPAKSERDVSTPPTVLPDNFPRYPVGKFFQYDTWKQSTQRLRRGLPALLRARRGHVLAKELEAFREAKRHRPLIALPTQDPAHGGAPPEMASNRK

Row | Target | log2 fold change
1 | HP1BP3 (UniProt Q5SSJ5) | -0.045 (inactive)
2 | GLS isoform 3 (UniProt O94925) | -0.025 (inactive)
3 | FHOD1 (UniProt Q9Y613) | -0.143 (inactive)
4 | GPD1 (UniProt P21695) | -0.005 (inactive)
5 | GSE1 (UniProt Q14687) | -0.077 (inactive)
6 | FAT2 (UniProt Q9NYQ8) | -0.243 (inactive)
7 | FBXO9 (UniProt Q9UK97) | -0.024 (inactive)
8 | GSTT1 (UniProt P30711) | -0.011 (inactive)
9 | GOLGA8R (UniProt I6L899) | -0.126 (inactive)
10 | HDAC7 isoform 5 (UniProt Q8WUI4) | -0.04 (inactive)
11 | GEMIN2 (UniProt O14893) | 0.001 (inactive)
12 | GNL3 (UniProt Q9BVP2) | -0.124 (inactive)
13 | GTF2A1 (UniProt P52655) | 0.048 (inactive)
14 | IGF2 isoform 3 (UniProt P01344) | 0.148 (inactive)
15 | FCF1 (UniProt Q9Y324) | -0.111 (inactive)
16 | FYB1 isoform 3 (UniProt O15117) | 0.007 (inactive)
17 | GBE1 (UniProt Q04446) | -0.252 (inactive)
18 | ICMT (UniProt O60725) | -0.105 (inactive)
19 | HNRNPUL1 (UniProt M0R247) | -0.327 (inactive)
20 | GOPC (UniProt Q9HD26) | -0.147 (inactive)
21 | HNRNPK isoform 3 (UniProt P61978) | 0.04 (inactive)
22 | FIZ1 (UniProt Q96SL8) | 0.149 (inactive)
23 | HDAC10 (UniProt Q969S8) | -0.04 (inactive)
24 | FAT1 (UniProt Q14517) | -0.085 (inactive)
25 | HS1BP3 (UniProt Q53T59) | 0.107 (inactive)

compound: CN1CCN(c2nc(C3=C(c4c[nH]c5ccccc45)C(=O)NC3=O)c3ccccc3n2)CC1 [sotrastaurin]; test: as above
How it was run: as §1

Row | Target | log2 fold change
26 | HP1BP3 (UniProt Q5SSJ5) | -0.071 (inactive)
27 | GLS isoform 3 (UniProt O94925) | -0.027 (inactive)
28 | FHOD1 (UniProt Q9Y613) | -0.112 (inactive)
29 | GPD1 (UniProt P21695) | 0.065 (inactive)
30 | FUNDC1 (UniProt Q8IVP5) | 0.049 (inactive)
31 | GREB1 (UniProt Q4ZG55) | -0.175 (inactive)
32 | HDAC7 isoform 5 (UniProt Q8WUI4) | -0.048 (inactive)
33 | GEMIN2 (UniProt O14893) | 0.067 (inactive)
34 | GNL3 (UniProt Q9BVP2) | 0.03 (inactive)
35 | GTF2A1 (UniProt P52655) | 0.087 (inactive)
36 | HSPA8 (UniProt E9PN89) | 0.105 (inactive)
37 | GPS2 (UniProt Q13227) | -0.007 (inactive)
38 | FCF1 (UniProt Q9Y324) | -0.116 (inactive)
39 | FMR1 (UniProt Q06787) | -0.105 (inactive)
40 | GOLGA6B (UniProt A6NDN3) | 0.068 (inactive)
41 | FYB1 isoform 3 (UniProt O15117) | -0.101 (inactive)
42 | ICMT (UniProt O60725) | 0.025 (inactive)
43 | HNRNPUL1 (UniProt M0R247) | 0.128 (inactive)
44 | GOPC (UniProt Q9HD26) | 0.01 (inactive)
45 | HNRNPK isoform 3 (UniProt P61978) | 0.059 (inactive)
46 | FIZ1 (UniProt Q96SL8) | 0 (inactive)
47 | HSPA2 (UniProt P54652) | 0.038 (inactive)
48 | FAT1 (UniProt Q14517) | -0.072 (inactive)
49 | HS1BP3 (UniProt Q53T59) | -0.078 (inactive)

compound: CN1CC[C@H](c2c(O)cc(O)c3c(=O)cc(-c4ccccc4Cl)oc23)[C@H](O)C1 [alvocidib]; test: as above
How it was run: as §1

Row | Target | log2 fold change
50 | IDH3A isoform 2 (UniProt P50213) | -0.206 (inactive)
51 | HP1BP3 (UniProt Q5SSJ5) | 0.039 (inactive)
52 | GLS isoform 3 (UniProt O94925) | -0.246 (inactive)
53 | FHOD1 (UniProt Q9Y613) | 0.292 (inactive)
54 | GPD1 (UniProt P21695) | 0.131 (inactive)
55 | GSE1 (UniProt Q14687) | -0.186 (inactive)
56 | FAT2 (UniProt Q9NYQ8) | 0.083 (inactive)
57 | GREB1 (UniProt Q4ZG55) | 0.123 (inactive)
58 | FBXO9 (UniProt Q9UK97) | -0.018 (inactive)
59 | GSTT1 (UniProt P30711) | -0.023 (inactive)
60 | GOLGA8R (UniProt I6L899) | 0.018 (inactive)
61 | HDAC7 isoform 5 (UniProt Q8WUI4) | -0.185 (inactive)
62 | GEMIN2 (UniProt O14893) | 0.009 (inactive)
63 | GNL3 (UniProt Q9BVP2) | 0.145 (inactive)
64 | GTF2A1 (UniProt P52655) | -0.039 (inactive)
65 | HSPA8 (UniProt E9PN89) | 0.281 (inactive)
66 | FMR1 (UniProt Q06787) | 0.046 (inactive)
67 | GBE1 (UniProt Q04446) | -0.084 (inactive)
68 | HNRNPUL1 (UniProt M0R247) | 0.326 (inactive)
69 | GOPC (UniProt Q9HD26) | 0.065 (inactive)
70 | FIZ1 (UniProt Q96SL8) | 0.141 (inactive)
71 | HDAC10 (UniProt Q969S8) | 0.011 (inactive)
72 | FAT1 (UniProt Q14517) | 0.021 (inactive)
73 | HS1BP3 (UniProt Q53T59) | -0.275 (inactive)
